LASV entry inh – blocks Lassa virus binding to or entry into cells. AID 540256. actives 1.2% (n = 300,000). Potency, µM (top dose mostly 37.9 µM), inactives show at the highest dose activity change, negative = inhibition, actives largely listed as inhibitors. Lassa virus pseudotype entry inhibition, cell reporter; calls by dose curve; tested in HEK293 cells; note: nearly all actives have a fitted effect of over 50% in size
Vaccinia Venus – vaccinia inhibition (Venus reporter); Potency, µM (highest dose often 36.5 µM), for inactives: top-dose activity change, negative = inhibition, actives largely listed as inhibitors; AID 720580; actives 0.46% (n = 330,000); Vaccinia virus Venus reporter expression, fluorescence; calls by dose curve; tested in A549 cells; note: nearly all actives have a fitted effect of over 30% in size
Vaccinia mCherry – inhibitors of vaccinia virus infection (mCherry reporter signal); actives 0.63% (n = 310,000); Vaccinia virus mCherry reporter infection, fluorescence; Potency, µM (top dose mostly 36.5 µM), for the others: at the highest dose activity change, negative = inhibition, actives largely listed as inhibitors; calls by dose curve; tested in A549 cells; note: nearly all actives have a fitted effect of over 35% in size
FMDV antiviral – foot and mouth disease virus antiviral activity; FMDV antiviral cell-based qHTS; Potency, µM (doses to about 57.9 µM), inactives show at the top dose activity change, negative = inhibition, actives largely listed as inhibitors; actives 1.2% (n = 410,000); calls by dose curve; tested in HEK293T cells; note: read-out not given here; nearly all actives have a fitted effect of over 45% in size
Marburg entry inh – inhibitors of Marburg virus binding or cell entry; Marburg virus pseudotyped entry inhibition, cell reporter; AID 540276; Potency, µM (highest dose often 37.8 µM), without a hit: top-dose activity change, negative = inhibition, most hits filed as inhibitors; actives 1.8% (n = 300,000); calls by dose curve; tested in HEK293 cells
* hit, by the source's call; i = inactive; ? = inconclusive; nt = no result given; ! = not confirmed by another sample; [ ] = dose if it differs, or a comment. An excerpt weighted towards active compounds, which were near 3.2% of everything screened. % is set by controls: 0 for no effect and ±100 for the full control effect; potency is the fitted concentration of half-maximal effect.

SMILES	LASV entry inh	Vaccinia Venus	Vaccinia mCherry	FMDV antiviral	Marburg entry inh
Cc1ccc(C)c(N2CCN(C(=O)CCS(=O)(=O)c3ccc4c(c3)NC(=O)C(C)S4)CC2)c1 (stereo not given)	nt	nt	nt	16µM*	nt
COc1cc(C(=O)Nc2ccc3nc4n(c(=O)c3c2)CCCCC4)cc(OC)c1OC	-12%[46.1 µM]	-1%[7.34 µM]	-10%[7.34 µM]	10µM*!	-15%[46.1 µM]
Fc1ccc(COc2ccc(Br)cc2CNCC2CCCO2)cc1 (stereo not given)	?	?	?	-22%	4µM*
COc1ccccc1N1CCN(C(=O)Cn2ncc3c2-c2cc(C)ccc2OC3)CC1	nt	-5%	-12%	-22%	2%[46.1 µM]
CC(=NNC(=S)N(Cc1ccccn1)Cc1ccccn1)c1cnccn1	2.8µM*	3.5µM*	1.4µM*	-6%	?
COc1ccc(OC)c(C(=O)Nc2c(O)ccc3ccccc23)c1	?	?	13µM*	19%	6%
C=CCN(c1ccccc1)S(=O)(=O)c1cccc(C(=O)Nc2nc3ccccc3[nH]2)c1	-25%	-23%	-6%	22µM*	?
Cc1ccc(Cl)cc1-n1ncc2c(N3CCN(Cc4ccccc4)CC3)ncnc21	6%[46.1 µM]	-23%	?	3.2µM*	nt
Fc1ccc(-c2csc3ncnc(N4CCN(c5ccccc5)CC4)c23)cc1	?	-5%	-20%	-29%	?
Cc1[nH]c2ccccc2c1C(=O)COC(=O)c1c(-c2c(F)cccc2Cl)noc1C	-26%	?	-15%	32µM*	?
Cc1nc2cccnc2n1-c1cccc(C(=O)N2CCN(c3cccc(Cl)c3)CC2)c1	?	-28%	?	25µM*	nt
CCc1ccc(N(C(=O)c2ccco2)C(C(=O)NC2CCCC2)c2cccnc2)cc1 (stereo not given)	1µM*	-11%	-17%	19%	?
c1ccc(-c2nc(SCC3CCCCO3)n[nH]2)cc1 (stereo not given)	nt	-17%	-12%	nt	nt
O=C(NCCCN1CCCC1)c1cc2c(Cl)nc3ccccc3c2s1	?	?	i	-2%	10µM*
CCN(CC)c1cc(C)c2cc(NC(=O)/C=C/c3cc(OC)c(OC)c(OC)c3)ccc2n1	?	-6%[7.34 µM]	1%[7.34 µM]	-23%	?
Cc1csc(NC(C)c2nc3cc(Cl)c(Cl)cc3n2CCCO)n1 (stereo not given)	nt	-20%	-23%	-7%	nt
Cc1cccc2cc(CN(CC3CCCO3)C(=O)c3cccc(F)c3)c(N(C)C)nc12 (stereo not given)	nt	3%	-14%	-5%	nt
COc1cc(C2C(C#N)=C(N)Oc3cc(N)ccc32)cc(OC)c1OC (stereo not given)	?	?	nt	9%	5.6µM*
CC(C)(CNC(=O)c1cccc(S(=O)(=O)N2CCCCC2)c1)N1CCOCC1	nt	-16%	-11%	-13%	nt
CCOC(=O)C(=CNc1cc(C)nn1-c1ccc(Cl)cc1)C(=O)OCC	?	-2%	-12%	-22%	-29%[46.1 µM]
Cc1ccc(-c2cc(C(=O)Nc3sc4c(c3C(=O)NCc3ccco3)CCC4)[nH]n2)c(O)c1	4%	nt	nt	25µM*	1%
CC(=NO)C1(C)CC=CCC1CO (stereo not given)	nt	-8%	-10%	-10%	nt
COc1ccc(C(=O)CC(=O)c2ccccc2O)cc1	?	-9%	-18%	10%	?
O=C(CC1C=CCC1)Nc1ccccc1 (stereo not given)	7%[46.1 µM]	16%	-11%	34%	11%[46.1 µM]
O=C(/C=C/c1cccc(Cl)c1)NCc1cccs1	?	nt	nt	71%	4%
COc1ccc(C=CNC(=O)c2ccc(OC)cc2)cc1	nt	nt	nt	nt	18%[14.2 µM]
NC(=O)Cn1ccc(O)c(Cc2ccc(Cl)cc2Cl)c1=O	nt	nt	nt	-5%	nt
Nc1c(C(=O)c2ccc(Cl)cc2)sc2nsc(SCCN3CCOCC3)c12	2%	-6%[7.34 µM]	0%[7.34 µM]	?	1%[46.1 µM]

Assay outcomes (PubChem)
